Experimental data published in PubChem BioAssay (EPA / NIEHS).
Results filed as inconclusive are left out. Calls of active or inactive are those of the source. How the source made its calls, unless noted: active means hit-call score of the fitted dose curve at least 0.9, where 1 is the maximum; inactive means score below 0.9.

Experiments:
[1] = CCTE_Shafer_MEA_acute_spike_number: CCTE's Neural Acute Assay for Total Number of Spikes, Shafer Lab (AID 2284008);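 on AC50: curve fitted for decrease in spike count so AC50 reflects inhibitors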
Method in brief: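 Rat primary cortical neurons on 48-well MEA plates, DIV 13 or 15, at 37 C. 40 min baseline then 40 min with compound (0.03-40 uM); spikes detected at 8x rms noise, expressed as percent change from baseline.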

[2] = CCTE_Shafer_MEA_acute_firing_rate_mean: CCTE's Neural Acute Assay for Mean Firing Rate, Shafer Lab (AID 2284009);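 further: analyzed for loss of signal so actives lower firing rate relative to DMSO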
Method in brief: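 Read-out: well-mean spike rate (spikes/recording length/electrodes), % change from 40 min pre-dose baseline to 40 min with compound. Rat cortical cultures, DIV 13 or 15, 37 C; 0.03-40 uM; DMSO as negative control.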

[3] = CCTE_Harrill_HTTr_Viability_MCF7: CCTE's 6-hour Cell Viability Assessment for the High-Throughput Transcriptomics (HTTr) Platform, in MCF-7 cells cultured in DMEM + 10% fetal bovine serum, Harrill Lab (AID 2284010)
Method in brief: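 Membrane integrity was scored by high-content imaging of propidium iodide dye exclusion after a 6 h exposure across an eight-point dilution series. Data were fitted bidirectionally relative to DMSO as negative control and baseline.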

[4] = CCTE_Harrill_HTTr_Apoptosis_MCF7: CCTE's 6-hour Apoptosis Assessment for the High-Throughput Transcriptomics (HTTr) Platform, in MCF-7 cells cultured in DMEM + 10% fetal bovine serum, Harrill Lab (AID 2284011)
Method in brief: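 MCF-7 cells in DMEM + 10% FBS exposed 6 h to chemicals over an eight-point dilution series. Caspase-3/7 activation imaged by high-content CellEvent Green staining; fitted bidirectionally versus DMSO.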

[5] = CCTE_Harrill_HTTr_CellCount_MCF7: CCTE's Cell Proliferation Assessment for the High-Throughput Transcriptomics (HTTr) Platform, Harrill Lab (AID 2284012; active means hit-call score of the fitted dose curve at least 0.9, where 1 is the maximum;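 further: cells exposed to compound for six hours; intended direction is loss of nuclei count meaning fewer cells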)
Method in brief: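 MCF-7 cells were exposed for 6 h to an eight-point dilution series; Hoechst-labeled nuclei were counted by high content imaging. Curves were fitted bidirectionally against DMSO as negative control and baseline, with signal loss indicating reduced cell count.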

[6] = CCTE_Shafer_MEA_acute_burst_number: CCTE's Neural Acute Assay for Single-Electrode Bursts, Shafer Lab (AID 2284013)
Method in brief: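 Rat cortical cultures, DIV 13/15; 40 min baseline, then 40 min with compound 0.03-40 uM, 37 C. Spikes: 300-5000 Hz band-pass, threshold 8x rms noise. Readout = % change in single-electrode bursts vs baseline, loss-of-signal fit.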

[7] = CCTE_Shafer_MEA_acute_burst_duration_mean: CCTE's Neural Acute Assay for Mean Burst Duration, Shafer Lab (AID 2284014);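 further: hits are decreases in mean burst duration relative to DMSO controls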
Method in brief: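 Primary rat cortical neurons on 16-electrode MEA wells, treated on DIV 13 or 15 with compound (0.03-40 uM; ≥3 wells each). 40-min baseline and 40-min exposure recordings at 37 C; percent change in mean burst duration per well versus DMSO.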

[8] = CCTE_Shafer_MEA_acute_per_burst_spike_number_mean: CCTE's Neural Acute Assay for Average Number of Spikes Per Burst, Shafer Lab (AID 2284015);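 further: hits are decreases in mean spikes per burst versus baseline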
Method in brief: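 Primary rat cortical neurons on 48-well MEA plates, treated on DIV 13 or 15 at 0.03-40 uM. Spontaneous activity recorded 40 min before and 40 min after compound at 37 C; percent change in mean spikes per single-electrode burst per well, fitted in the loss direction versus DMSO.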

[9] = CCTE_Shafer_MEA_acute_interburst_interval_mean: CCTE's Neural Acute Assay for Mean Interburst Interval, Shafer Lab (AID 2284016);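 further: percent change of mean interburst interval versus each well's own pre-dose baseline; curves fitted for decrease in interburst interval relative to DMSO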
Method in brief: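 Primary rat cortical neurons on 16-electrode MEA wells were recorded 40 min at baseline on DIV 13 or 15, then 40 min after compound (0.03-40 uM), at 37 C. Value is percent change in mean interburst interval per well, DMSO as negative control.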

[10] = CCTE_Shafer_MEA_acute_burst_percentage_mean: CCTE's Neural Acute Assay for Percentage of Spikes in a Burst, Shafer Lab (AID 2284017);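 on AC50: curve fitted for loss of signal so potency reflects decreased burst percentage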
Method in brief: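 Primary rat cortical neurons on 16-electrode MEA wells; 40 min baseline recorded at DIV 13 or 15, then 40 min after compound (0.03-40 uM) at 37 C. Well-mean fraction of spikes in single-electrode bursts; percent change from baseline, DMSO as negative control.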

[11] = CCTE_Shafer_MEA_acute_burst_percentage_std: CCTE's Neural Acute Assay for Standard Deviation of Burst Percentage, Shafer Lab (AID 2284018);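 further: fitted in the negative direction so actives lower burst percentage SD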
Method in brief: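 Primary rat cortical neurons on 16-electrode MEA wells were recorded 40 min at baseline (DIV 13 or 15), then 40 min after compound (0.03-40 uM), at 37 C. Well value is SD across electrodes of spikes-in-bursts/total spikes; endpoint is percent change, DMSO-referenced.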

[12] = CCTE_Shafer_MEA_acute_per_network_burst_spike_number_mean: CCTE's Neural Acute Assay for Average Number of Spikes in a Network Burst, Shafer Lab (AID 2284019)
Method in brief: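 Primary rat cortical neurons on 16-electrode MEA wells, DIV 13 or 15, 37 C; 40-min baseline then 40-min recording with compound (0.03-40 uM). Spikes per network burst (total spikes/number of bursts) expressed as percent change from baseline, DMSO reference.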

[13] = CCTE_Simmons_MITO_basal_resp_rate: CCTE's HepG2 Seahorse XF Respirometric Screening Assay at Basal Respiratory State, Simmons Lab (AID 2284001); settings: actives raise or lower the signal
Method in brief: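 HepG2 cells were given test chemicals at 7 concentrations, 125 nM to 100 uM final, and oxygen consumption rate was read every 6 min (3 min mix, 3 min measure) over 72 min. Basal-phase OCR was fitted bidirectionally against DMSO.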

[14] = CCTE_Simmons_MITO_max_resp_rate: CCTE's HepG2 Seahorse XF Respirometric Screening Assay at Maximal Respiratory State [uncoupled], Simmons Lab (AID 2284002); settings: actives raise or lower the signal
Method in brief: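 HepG2 oxygen consumption measured on Seahorse XF after FCCP uncoupling, following test compound injection; 7 concentrations from 125 nM to 100 uM final. Readings every 6 min over 72 min, three biological replicates; bidirectional fit versus DMSO.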

[15] = CCTE_Simmons_MITO_inhib_resp_rate: CCTE's HepG2 Seahorse XF Respirometric Screening Assay at Inhibited Respiratory State [full ETC block], Simmons Lab (AID 2284006); settings: actives raise or lower the signal
Method in brief: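 HepG2 cells on Seahorse XF96; oxygen consumption measured after test compound, then FCCP, then rotenone/antimycin A injections over 72 min. Test chemicals at 7 concentrations, 125 nM–100 uM final. OCR fitted bidirectionally versus DMSO.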

Measured: AC50

CC(=O)OC(c1ccccc1)C(Cl)(Cl)Cl (configuration not stated)
active: [10] 15 µM
not listed: [13] | [14] | [15]
inactive: all other assays above

O=Cc1cccc(Oc2ccccc2)c1
inactive: [3] | [4]

COC[C@H](C)N(C(=O)CCl)c1c(C)csc1C
inactive: [3] | [4]

ClCCBr
inactive: [3] | [4]

C=C(C)C#N
inactive: [3] | [4]

COC(=O)Cc1ccccc1
not listed: [5] | [13] | [14] | [15]
inactive: all other assays above

NC(=O)O
inactive: [3] | [4]

O=C(OC1CCCCC1)c1ccccc1C(=O)OC1CCCCC1
inactive: [3] | [4]

Fc1ccc(C2(Cn3cncn3)OC2c2ccccc2Cl)cc1 (configuration not stated)
inactive: [3] | [4]

CC(C)(OO)c1ccccc1
not listed: [13] | [14] | [15]
inactive: all other assays above

CC1CCCCC1NC(=O)Nc1ccccc1 (configuration not stated)
inactive: [3] | [4] | [5]

COP(=S)(OC)Oc1cc(Cl)c(Br)cc1Cl
inactive: [3] | [4]

O=C(Nc1ccc2[nH]ccc2c1)c1cc2cc(F)ccc2n1Cc1cccc(F)c1
active: [1] 1.43 µM | [2] 1.43 µM | [9] 4.2 µM
not listed: [5]
inactive: all other assays above

BrCCBr
inactive: [3] | [4]

CCOP(=S)(OCC)SCSP(=S)(OCC)OCC
active: [10] 20 µM
not listed: [5] | [13] | [14] | [15]
inactive: all other assays above

COc1ccc(C(O)(c2cncnc2)C2CC2)cc1 (configuration not stated)
inactive: [3] | [4] | [5]

Oc1cccc2cccnc12
inactive: [3] | [4] | [5]

ClC1=C(Cl)[C@]2(Cl)[C@H]3[C@H]([C@H]4C=C[C@H]3C4)[C@@]1(Cl)C2(Cl)Cl
inactive: [3] | [4] | [5]

CC(C)OC(=O)Nc1ccccc1
inactive: [3] | [4] | [5]

COc1ccc(C=O)cc1
inactive: [3] | [4] | [5]

C=CC#N
inactive: [3] | [4] | [5]

NC(=O)CF
inactive: [3] | [4] | [5]

O=S(=O)(c1ccc(Cl)cc1)c1ccc(Cl)cc1
inactive: [3] | [4] | [5]

CN(C)N=O
inactive: [3] | [4] | [5]

ClC(Cl)=C(Cl)C(Cl)=C(Cl)Cl
inactive: [3] | [4] | [5]

Nc1cccc2ccccc12
active: [3] 37.4 µM
inactive: [4] | [5]

CCOP(=S)(OCC)Oc1ccc(S(C)=O)cc1 (configuration not stated)
inactive: [3] | [4] | [5]

Oc1ccc(-c2ccccc2)cc1
inactive: [3] | [4] | [5]

P.[In]
inactive: [3] | [4] | [5]

CCOC(=O)Nc1cccc(OC(=O)Nc2ccccc2)c1
inactive: [3] | [4] | [5]

COc1cc2c(cc1OC)[C@@]13CCN4CC5=CCO[C@H]6CC(=O)N2[C@H]1[C@H]6[C@H]5C[C@H]43
inactive: [3] | [4] | [5]

N#CCCO
inactive: [3] | [4] | [5]

COc1ccc(C=O)cc1OC
inactive: [3] | [4] | [5]

Cc1ccc(N)cc1Cl
inactive: [3] | [4] | [5]

Nc1ccc(-c2ccc(N)c(Cl)c2)cc1Cl
inactive: [3] | [4] | [5]

CCCCOCCOC(C)=O
inactive: [3] | [4] | [5]

CCC[CH2][Sn]([CH2]CCC)([CH2]CCC)[O]C(=O)c1ccccc1
active: [3] 15.6 µM | [4] 11.5 µM | [5] 17.9 µM

CC(C)C1CCC(Cc2ccc(Cl)cc2)C1(O)Cn1cncn1 (configuration not stated)
inactive: [3] | [4] | [5]

C[C@]12CC[C@H](O)CC1=CC[C@@H]1[C@@H]2CC[C@]2(C)C(=O)CC[C@@H]12
inactive: [3] | [4] | [5]

CC1(C)CCC(Cc2ccc(Cl)cc2)C1(O)Cn1cncn1 (configuration not stated)
inactive: [3] | [4] | [5]

CCCCCCCCC(=O)NCc1ccc(O)c(OC)c1
inactive: [3] | [4] | [5]

Nc1ccc(N=Nc2ccc(-c3ccc(N=Nc4c(S(=O)(=O)O)cc5cc(S(=O)(=O)O)c(N=Nc6ccccc6)c(O)c5c4N)cc3)cc2)c(N)c1
inactive: [3] | [4] | [5]
